We go through 23 molecules from PubChem BioAssay (NCATS).

Experiment [1] in a line: qHTS of pediatric cancer cell lines to identify multiple opportunities for drug repurposing: Primary screen for BT-12 cells (AID 1347101). Further: nearly all actives have a fitted effect of over 25% in size. The method, boiled down: (§1)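 Cells (500-1,000/well) rested 5 h, then received compounds for 48 h; metabolically active cells were measured by CellTiter-Glo luminescence. Final concentrations spanned up to 46 µM (MIPE, 11-point) or 0.59 nM-46 µM (NPC, 8-point) in primary screens, 11-point in follow-ups.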

A short description of experiment [2]: qHTS of pediatric cancer cell lines to identify multiple opportunities for drug repurposing: Primary screen for OHS-50 cells (AID 1347103). Further: nearly all actives have a fitted effect of over 40% in size. Further: potency means the concentration at half of the fitted maximal effect. The method, boiled down: as §1
A short description of experiment [3]: qHTS of pediatric cancer cell lines to identify multiple opportunities for drug repurposing: Primary screen for MG 63 (6-TG R) cells (AID 1347105). Further: nearly all actives have a fitted effect of over 50% in size. Further: potency means the concentration at half of the fitted maximal effect. In a few lines: (§2)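 Readout: CellTiter-Glo luminescence, 48 h treatment. Controls DMSO (neutral) and bortezomib 2.3 µM final (positive). Potency and efficacy taken from primary-screen concentration-response curves.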

Experiment [4] in a line: qHTS of pediatric cancer cell lines to identify multiple opportunities for drug repurposing: Primary screen for control Hh wild type fibroblast cells (AID 1347106).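 Further: series mostly up to about 46 µM; a drop in luminescence marks cytotoxicity and a rise apparent proliferation; nearly all actives have a fitted effect of over 55% in size.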 In a few lines: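 Cells (500-1,000/well) in growth media were settled 5 h at 37 degrees C, then given compounds for 48 h. Viability was read as CellTiter-Glo luminescence. Primary runs used MIPE at 11 points (0.78 nM-46 µM) and NPC at 8 points (0.59 nM-46 µM); follow-ups used 11 points.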

The nature of experiment [5]: qHTS of pediatric cancer cell lines to identify multiple opportunities for drug repurposing: Primary screen for Rh41 cells (AID 1347108).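 Further: series mostly up to about 46 µM; luminescence drop marks cytotoxic hits; nearly all actives have a fitted effect of over 70% in size.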 The method, boiled down:
as §2

Experiment [6] is described as follows: qHTS of pediatric cancer cell lines to identify multiple opportunities for drug repurposing: Primary screen for Rh30 cells (AID 1347107). Further: series mostly up to about 46 µM; nearly all actives have a fitted effect of over 75% in size. In a few lines:
as §1

The nature of experiment [7]: qHTS of pediatric cancer cell lines to identify multiple opportunities for drug repurposing: Primary screen for RD cells (AID 1347104). Further: nearly all actives have a fitted effect of over 55% in size. Further: potency means the concentration at half of the fitted maximal effect. The method, boiled down: as §2
The nature of experiment [8]: qHTS of pediatric cancer cell lines to identify multiple opportunities for drug repurposing: Primary screen for Rh18 cells (AID 1347102). Further: nearly all actives have a fitted effect of over 65% in size. In a few lines: as §1
Experiment [9] is described as follows: qHTS of pediatric cancer cell lines to identify multiple opportunities for drug repurposing: Confirmatory screen for NB1643 cells (AID 1347109). Further: nearly all actives have a fitted effect of over 45% in size. The method, boiled down:
as §1

A short description of experiment [10]: qHTS of pediatric cancer cell lines to identify multiple opportunities for drug repurposing: Confirmatory screen for A673 cells (AID 1347110).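 Further: potency means the concentration at half of the fitted maximal effect; cells exposed to compound for 48 h before the viability read; nearly all actives have a fitted effect of over 65% in size.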 In a few lines: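 A673 cells at 500-1,000 cells/well were dosed 5 h after plating, in dilution series up to 46 uM final; primary runs used 8 or 11 points and confirmatory runs used 11 points. Viability was read by CellTiter-Glo luminescence after 48 h, against DMSO and 2.3 uM bortezomib controls.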

Structures are written as SMILES. Records with an inconclusive call do not appear. Values without a mark were called inactive. The source made the active and inactive calls. The call rests on the fitted dose curve; in most records, active means well fitted curve in the direction sought with a large enough effect; inconclusive means small, poorly fitted or top-dose-only effect, or another doubt; inactive means no such curve, though single readings can be large; an effect the other way counts as inactive or inconclusive.

With `CCCCC(CC)COC(=O)c1ccccc1O` (stereo unspecified), the Potency entry in [1], in [2], in [3] and in [5] was “inactive” in each case. In addition, the molecule was classed as inactive in [4].
`OCCN1CCN(CCCN2c3ccccc3Sc3ccc(Cl)cc32)CC1`: the Potency in experiment [2] is 24.6 µM (active).
Consider `CN1[C@@H]2CC(OC(=O)[C@H](CO)c3ccccc3)C[C@H]1[C@@H]1O[C@@H]12` (stereo partly specified), for which the Potency entry in experiment [1], in [2] and in experiment [3] was “inactive” throughout. For the same molecule, the molecule was classed as inactive in experiment [4] and in experiment [6].
With `CC(CN(C)C)CN1c2ccccc2CCc2ccccc21` (stereo unspecified), the Potency in [2] is 17.4 µM (active). Moreover, the Potency result in [3] and in experiment [5] was “inactive” in each case. Also, the result in experiment [4] and in experiment [6] was inactive.
In the case of `CC(=O)c1ccc2c(c1)N(CCCN(C)C)c1ccccc1S2`, the Potency entry in [1] and in experiment [5] was “inactive” each time. The call in experiment [4] and in [6] was inactive.
As to `CN(C)CCN(Cc1ccccc1)c1ccccn1`, the Potency result in [1], in experiment [7], in experiment [3] and in experiment [5] was “inactive” in each case. The outcome in experiment [4] and in [6] was inactive.
Consider `CSc1ccc2c(c1)C(N1CCN(C)CC1)Cc1ccccc1S2` (stereo unspecified), for which the Potency in experiment [2] was 27.6 µM (active). Besides, the call in experiment [4] and in experiment [6] was inactive. Besides, the Potency entry in [5] is “inactive”.
Turning to `CC1(C)Oc2ccc(C#N)cc2[C@@H](N2CCCC2=O)[C@@H]1O`, the Potency result in experiment [1], in [2], in experiment [3] and in [5] was “inactive” each time. For the same molecule, the molecule was classed as inactive in experiment [4] and in [6].
For `CCCCOC(=O)c1ccc(O)cc1`, the Potency entry in experiment [8], in experiment [7], in experiment [3] and in experiment [5] was “inactive” throughout. Moreover, the molecule was called inactive in [4] and in experiment [6].
On to `Cc1ccc2nc(N)[nH]c(=O)c2c1Sc1ccncc1`, for which the Potency entry in experiment [8] and in experiment [9] was “inactive” throughout. Moreover, the outcome in experiment [4] was inactive. In experiment [10], the Potency was 0.465 µM (active).
`CC(=O)O[C@@]12CO[C@@H]1C[C@H](O)[C@@]1(C)C(=O)[C@H](O)C3=C(C)[C@@H](OC(=O)[C@H](O)[C@@H](NC(=O)OC(C)(C)C)c4ccccc4)C[C@@](O)([C@@H](OC(=O)c4ccccc4)[C@H]21)C3(C)C`: in experiment [8], the Potency entry is “inactive”. Moreover, in [2], the Potency was 0.0031 µM (active). Moreover, the call in experiment [4] and in [6] was inactive.
As to `O=C(O)[C@H](O)c1ccccc1`, the Potency result in experiment [1], in experiment [7], in experiment [3] and in [5] was “inactive” each time. Further, the result in experiment [4] and in experiment [6] was inactive.
`OCc1cc(C(O)CNCCCCCCOCCCCc2ccccc2)ccc1O` (stereo unspecified): the Potency in [2] was 19.5 µM (active). Further, the Potency entry in [3] and in experiment [5] was “inactive” throughout. Further, the call in experiment [4] and in [6] was inactive.
Regarding `CNCCC(Oc1ccc(C(F)(F)F)cc1)c1ccccc1` (stereo unspecified), the Potency in experiment [2] is 27.6 µM (active); in experiment [3], 16.8 µM (active). Also, the result in experiment [4] and in experiment [6] was inactive.
Turning to `O=C(CCCN1CCN(c2ccccn2)CC1)c1ccc(F)cc1`, the Potency result in experiment [8], in experiment [7], in [3] and in [5] was “inactive” in each case. In addition, the call in [4] was inactive.
Take `C[C@]12CC[C@@H]3c4ccc(O)cc4CC[C@H]3[C@@H]1CC[C@@H]2OC(=O)CCC1CCCC1`: the Potency result in experiment [8] and in [5] was “inactive” in each case. Further, the Potency in experiment [2] is 27.6 µM (active). In addition, the outcome in [4] was inactive.
On to `CN(C)CCC=C1c2ccccc2CCc2ccccc21`, for which the Potency result in experiment [3] and in [5] was “inactive” throughout. Besides, the molecule was classed as inactive in experiment [4] and in experiment [6].
With `CS(=O)(=O)c1ccc([C@@H](O)[C@@H](CF)NC(=O)C(Cl)Cl)cc1`, the Potency result in [8], in experiment [2], in experiment [7], in [3] and in [5] was “inactive” each time. Further, the outcome in experiment [4] and in experiment [6] was inactive.
Regarding `Nc1cc(=O)[nH]c(N)n1`, the Potency result in experiment [1], in [2], in [3] and in [5] was “inactive” throughout. Also, the call in experiment [4] and in [6] was inactive.
For `CN(C)CCCN1c2ccccc2Sc2ccc(Cl)cc21`, the Potency in experiment [2] was 27.6 µM (active). The molecule was classed as inactive in experiment [4] and in experiment [6].
As for `CNCCCC1c2ccccc2C=Cc2ccccc21`, the results for the Potency in experiment [2] and in [7] were 21.9 µM (active) and 26.6 µM (active), respectively. The molecule was classed as inactive in experiment [4] and in experiment [6]. In addition, the Potency entry in experiment [5] was “inactive”.
For the molecule `NC1[C@H]2CN(c3nc4c(cc3F)c(=O)c(C(=O)O)cn4-c3ccc(F)cc3F)C[C@@H]12` (stereo partly specified), the Potency entry in experiment [8], in experiment [2] and in experiment [3] was “inactive” throughout. Further, in [6], the molecule was classed as inactive.
Take `CC(CN1c2ccccc2Sc2ccccc21)N(C)C` (stereo unspecified): the Potency entry in experiment [3] is “inactive”. Further, the result in experiment [4] and in [6] was inactive.
